Experimental data: PubChem BioAssay AID1159580 (chemical genetic matrix, 2015)
In all, about 5,500 compounds went through this assay and about 2,000 (36%) were called active. About 18% were inconclusive and are not listed. Rule as the data show it: active = normalized growth mostly below about 0.91 (no sharp cut-off); inconclusive = no clear call, values can overlap the other calls; inactive = mostly above about 0.92. The list shows a part of the results.

Experiment: chemical genetic growth profiling, strain panel (AID 1159580);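 also: tested at 20 µM; growth read once vehicle control cultures reached saturation at 30 °C; 1 = growth at the plate median or of vehicle wells; lower values mean less growth of the strain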
Details: growth OD
[1] = S. cerevisiae deletion strains, locus YAL013W, strain DEP1, hits give low values
[2] = S. cerevisiae deletion strains, locus YBR229C, strain ROT2, hits give low values
[3] = S. cerevisiae deletion strains, locus YDL101C, strain DUN1, hits give low values
[4] = S. cerevisiae deletion strains, locus YDL134C, strain PPH21, hits give low values
[5] = S. cerevisiae deletion strains, locus YDR150W, strain NUM1, hits give low values
[6] = S. cerevisiae deletion strains, locus YEL061C, strain CIN8, hits give low values
[7] = S. cerevisiae deletion strains, locus YGR078C, strain PAC10, hits give low values
[8] = S. cerevisiae deletion strains, locus YGR229C, strain SMI1, hits give low values
[9] = S. cerevisiae deletion strains, locus YHR030C, strain SLT2, hits give low values
[10] = S. cerevisiae deletion strains, locus YHR087W, strain rtc3, hits give low values
[11] = S. cerevisiae deletion strains, locus YJR043C, strain POL32, hits give low values
[12] = S. cerevisiae deletion strains, locus YJR075W, strain HOC1, hits give low values
[13] = S. cerevisiae deletion strains, locus YLR039C, strain RIC1, hits give low values
[14] = S. cerevisiae deletion strains, locus YLR058C, strain SHM2 (second series), hits give low values
[15] = S. cerevisiae deletion strains, locus YLR085C, strain ARP6, hits give low values
[16] = S. cerevisiae deletion strains, locus YLR262C, strain YPT6, hits give low values
[17] = S. cerevisiae deletion strains, locus YML094W, strain GIM5, hits give low values
[18] = S. cerevisiae deletion strains, locus YMR219W, strain ESC1, hits give low values
[19] = S. cerevisiae deletion strains, locus YMR263W, strain SAP30, hits give low values
[20] = S. cerevisiae deletion strains, locus YNL128W, strain TEP1, hits give low values
[21] = S. cerevisiae deletion strains, locus YNL153C, strain GIM3, hits give low values
[22] = S. cerevisiae deletion strains, locus YNL298W, strain CLA4 (second series), hits give low values
[23] = S. cerevisiae deletion strains, locus YNL322C, strain KRE1, hits give low values
[24] = S. cerevisiae deletion strains, locus YNR030W, strain Alg12, hits give low values
[25] = S. cerevisiae deletion strains, locus YOL006C, strain TOP1, hits give low values
[26] = S. cerevisiae deletion strains, locus YPL055C, strain LGE1, hits give low values
[27] = S. cerevisiae deletion strains, locus YPL241C, strain CIN2, hits give low values
[28] = S. cerevisiae deletion strains, locus YPR135W, strain CTF4, hits give low values

Measured: normalized growth

COc1cc(C2OC(c3cc(C)ccc3[N+](=O)[O-])=NN2C(C)=O)cc(OC)c1OC (stereo not given)
inactive: [1] 0.986 | [2] 0.975 | [3] 1.04 | [4] 0.999 | [5] 0.993 | [6] 0.941 | [7] 1 | [8] 0.999 | [9] 0.948 | [10] 0.963 | S. cerevisiae deletion strains, locus YJL187C, strain SWE1, hits give low values 0.98 | [11] 1 | [12] 0.999 | S. cerevisiae deletion strains, locus YKL190W, strain CNB1, hits give low values 0.993 | [13] 0.969 | [14] 0.978 | [15] 0.967 | [16] 0.948 | [17] 0.98 | [18] 0.984 | [19] 0.999 | [20] 0.991 | [21] 1.02 | [22] 1.01 | [23] 0.993 | [24] 0.985 | [25] 0.924 | [26] 0.972 | [27] 1.01 | [28] 1.04

N#CC(NCc1ccccc1)c1ccc(Cl)c(Cl)c1 (stereo not given)
active: [4] 0.848
inactive: [1] 1 | [2] 0.983 | [3] 0.974 | [5] 0.923 | [6] 0.985 | [7] 0.984 | [8] 0.989 | [9] 0.887 | [10] 1.01 | [11] 1.01 | [12] 0.968 | [13] 0.929 | [14] 0.995 | [15] 0.977 | [16] 0.957 | [17] 0.958 | [18] 0.998 | [19] 0.974 | S. cerevisiae deletion strains, locus YMR307W, strain GAS1, hits give low values 0.818 | [20] 0.994 | [21] 0.98 | [22] 0.96 | [23] 1.01 | [24] 0.968 | [25] 0.982 | [26] 0.988 | [27] 0.938 | [28] 0.938 | S. cerevisiae strains, strain wild type, hits give low values 1
